# Shown are actives, neighbours in structure and some others; about 0.52% of the full set was active somewhere.
# GAA inh: inhibitors of human lysosomal alpha-glucosidase; purified human GAA, 4-MU-alpha-glucoside fluorescence; Potency, µM (doses to about 76.9 µM), for inactives: at the highest dose activity change, negative = inhibition, usual class: inhibitors; 200,000 compounds, 0.005% hits; AID 1466;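 also: plate controls were uninhibited enzyme wells for no effect and no-enzyme background for full effect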
#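 Fluorescence at Ex 365/Em 440 nm from 4-methylumbelliferone reported enzyme activity after 20 min at room temperature. Reactions used 4 nM enzyme and 400 uM substrate at pH 5.0; curves fitted with the Hill equation.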
# GAA glycogen mod: GAA glycogen-cleavage inhibition or activation. Potency, µM (doses to about 76.4 µM), for inactives: top-dose activity change, negative = inhibition, actives largely listed as inhibitors. 300,000 compounds, 0.38% hits. recombinant GAA, glycogen substrate, Amplex Red glucose oxidase fluorescence. P10253;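 also: 0% = full enzyme reaction and -100% = no-enzyme basal signal; the screen sought inhibitors and activators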
#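 Natural-substrate format: glycogen cleavage by 4 nM human enzyme, glucose read by Amplex Red coupling (Ex 573, Em 610 nm). Normalized to enzyme and no-enzyme controls.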
# Luc counter: Kinase-Glo luciferase inhibition (counter-screen); Kinase-Glo luciferase, ATP luminescence, 8 min; AID 1379; Potency, µM (doses to about 38.3 µM), without a hit: top-dose activity change, negative = inhibition, usual class: inhibitors; Q27757; 200,000 compounds, 0.28% hits; also: nearly all actives have a fitted effect of over 60% in size
#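 Recombinant Kinase-Glo luciferase, 10 uM ATP (linear range), luciferin; imidazole pH 7.2 / KCl / MgCl2 / Tween / BSA buffer; 8 min RT; luminescence.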
# N370S GC mod: inhibits or activates N370S mutant glucocerebrosidase. P04062. N370S GC spleen homogenate, 4MU-glucoside fluorescence. Potency, µM (doses to about 59.4 µM), for inactives: at the highest dose activity change, negative = inhibition, actives largely listed as inhibitors. 330,000 compounds, 0.092% hits. AID 2101;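 also: 0% = full enzyme activity and -100% = no enzyme basal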
# aGlu spleen mod: inhibits or activates alpha-glucosidase in human spleen homogenate | Potency, µM (titrated, usually from 79.9 µM), for inactives: at the highest dose activity change, negative = inhibition, usual class: inhibitors | human spleen homogenate, 4-MU-alpha-glucoside fluorescence | P10253 | 240,000 compounds, 0.006% hits;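 also: 0% = enzyme with vehicle and -100% = no enzyme basal signal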
#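 Enzyme source: human spleen homogenate, 1 ug/well. Buffer 50 mM citric acid/K phosphate pH 5.0, 0.01% Tween-20. 4-MU-alpha-glucoside 1 mM; 37 C x 40 min; NaOH/glycine stop; fluorescence.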
# LMNA splice mod: LMNA splicing modulation; AID 1487; 200,000 compounds, 0.01% hits; HeLa LMNA splicing GFP/RFP minigene ratio, 48 h; Potency, µM (titrated, usually from 46.1 µM), for inactives: at the top dose ratio change, negative = inhibition, most hits filed as inhibitors; active = well fitted inhibition curve with a large enough effect in the signal ratio, with a control signal flat, not every such curve was filed as active; inconclusive = small, poorly fitted or top-dose-only effect, or effect the other way, or a change in a side signal; the % refers to the signal ratio
#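 S3 HeLa cells stably expressing lamin A-EGFP splicing minigene plus DsRed2, 600 cells/well, 48 h compound exposure at 37C. Laser-scanning cytometry; analysed as GFP (500-530 nm)/RFP (575-640 nm) total intensity ratio; 0.5% DMSO vehicle.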
# Starred values were filed as active, the others as inactive; ? = inconclusive; · = not tested or not shown; [ ] = dose if it differs, or a comment. Unless noted, calls follow the shape of the dose curve; as a rule, active = well fitted curve in the direction sought with a large enough effect; inconclusive = small, poorly fitted or top-dose-only effect, or another doubt; inactive = no such curve, though single readings can be large; an effect the other way counts as inactive or inconclusive. Unless noted, % is scaled to controls: 0 for no effect and ±100 for the full control effect; potency is read from the fitted curve at half-maximal effect.
SMILES,GAA inh,GAA glycogen mod,Luc counter,N370S GC mod,aGlu spleen mod,LMNA splice mod
N#C/C(=C/c1cn(-c2ccccc2)nc1-c1cccc(OCc2ccc(F)cc2)c1)C(=O)NCCCn1ccnc1,-7%,3%,0%,16µM*,-15%,?
CC(=O)c1c(C)[nH]c(C(=O)N2c3ccccc3CC2C)c1C (stereo unspecified),-10%[15.4 µM],7%,1%,7%,-3%,-15%
O=[N+]([O-])c1cc(C(F)(F)F)ccc1NCCc1c[nH]c2ccccc12,?,-13%,0%,6%,8%,?
CN=c1scc(C)n1/N=C/c1cc(Br)c(O)c(OC)c1,-2%,13%,-2%,-11%,-1%,-16%[46 µM]
CCn1c(SCC(=O)c2ccc(O)c(O)c2)nnc1-c1ccccc1OC,-15%,25µM*,-3%,-1%,-15%,?
O=C(O)c1cc(N=Nc2ccc(-c3ccc(N=Nc4ccc(O)c(C(=O)O)c4)cc3)cc2)ccc1O,·,·,·,-8%,-7%,·
Cc1cc(NC(=O)c2ccccc2)ncc1NC(=O)c1cccs1,?,4%,11µM*,26%,4%,·
COC(=O)c1sccc1NC(=O)Nc1ccccc1F,-1%,-2%,13µM*,24%,-5%,2%[46 µM]
Oc1cccc(Nc2nc(-c3ccccc3)nc3ccccc23)c1,·,-6%,·,2.8µM*,·,·
CCN(CC)c1ccc(/C=N/Nc2nc(C)cc(C)n2)cc1,·,11µM*,·,-2%,4%,·
CCN(C(=O)CN1CCN(c2ccc(O)cc2)CC1)c1c(N)n(Cc2ccccc2)c(=O)[nH]c1=O,-1%,18µM*,1%,3%,3%,-1%
COc1ccc(C2C(C(C)=O)=C(O)C(=O)N2c2ccc(O)cc2)cc1 (stereo unspecified),·,-6%[76.3 µM],·,-9%,·,·
Cc1ccc(Nc2c(N)c(=O)oc3ccccc23)cc1,-14%,20µM*,1%,-11%,0%,?
COc1ccc(N(CC(=O)NC2CCCC2)S(=O)(=O)c2c(C)[nH]c(=O)[nH]c2=O)cc1,0%,-1%,2%,8.9µM*,-2%,6%
C#CCOCCOCCOCCNc1nc(N2CCN(C(=O)CCCCCCCCCCNC(=O)[C@H](CCCCN)n3cc(C[C@@H](C)CC)nn3)CC2)nc(N2CCN(C(=O)CCCCCCCCCCNC(=O)[C@H](CCCN=C(N)N)n3cc(C[C@@H](C)CC)nn3)CC2)n1,·,·,·,6.3µM*,·,·
C/C(=N\N1CCN(C2c3ccccc3-c3ccccc32)CC1)c1cccnc1,12%,32µM*,-4%,8%,-22%,9%
Oc1ccc(/C=N/Nc2nccnc2Cl)cc1,-11%,11µM*,3.5µM*,-18%,-7%,-17%
O=C(N/N=C/c1ccc(O)cc1)c1ccncc1,·,-4%,·,-9%,·,·
COC(=O)c1ccccc1NC(=O)c1cnc(Nc2ccc(OC)cc2)c2ccccc12,·,-6%[76.3 µM],·,·,·,·
CCCCOC(=O)c1ccc(OC(=O)c2sc3ncn(Cc4cccc(F)c4)c(=O)c3c2C)cc1,·,·,·,·,·,8%[46 µM]
CCOC(=O)c1c(-c2ccc(OC)cc2)oc2ccc(OCc3ccccc3C)cc12,·,0%[76.3 µM],·,·,·,·
COc1ccc2c(c1)c(/C=N/Nc1nc3ccccc3[nH]1)c(C)n2C,?,28µM*,·,?,-7%,·
CCOc1cc(CNc2ccc(N3CCCCC3)cc2)cc(Br)c1OCC(=O)NC(C)(C)C,-7%,8%,-3%,-13%,-9%,?
Cc1ccccc1-c1cc2c(nn1)-c1ccccc1C2=O,-3%,-11%,5µM*,-3%,-1%,?
Cc1ccsc1/C=N\NC(=O)c1n[nH]c2c1CCC2,1%,3%,7.1µM*,13%,-9%,?
SMILES,GAA inh,GAA glycogen mod,Luc counter,N370S GC mod,aGlu spleen mod,LMNA splice mod
COC(=O)c1ccc(C23CC2(C(NP(=O)(c2ccccc2)c2ccccc2)c2ccccc2)C3)cc1 (stereo unspecified),·,·,-8%,17%,3%,·
Cn1c(-c2ccc(F)cc2)cnc1NCc1ccccc1F,·,-1%[76.3 µM],·,-26%,·,·
CC(=O)c1sc(NC(=O)c2ccccc2F)nc1C,-2%,0%,10µM*,-14%,-11%,-12%
COc1ccccc1C1Nc2cccc3cccc(c23)N1,-3%,16µM*,-7%,-6%,0%,14%
COc1cc(CNc2ccc(N3CCOCC3)cc2)cc(Br)c1OC,3%,45µM*,5%,-10%,-20%,-26%[46 µM]
Cc1ccc(C(=O)Nc2ccc3c(c2)OCO3)o1,-14%,2%,?,3%,-4%,5%
O=C(Nc1nc2ccccc2[nH]1)C1CCCO1 (stereo unspecified),-15%,0%,-13%,-6%,-7%,1%
CCOc1ccccc1CNC(=O)c1ccc(Cn2c(=O)c3cccn3c3cccnc32)cc1,·,11%[76.3 µM],·,·,·,·
O=C(NNC(=O)c1cc(O)c(O)c(O)c1)NC1CCCCC1,-6%,7.9µM*,0%,4%,-10%,18%
CC(C)c1cc(NC(=O)C(C)(C)C)cc(C(C)C)c1O,-10%,32µM*,-3%,3%,-3%,4%
C#CCCCO/N=C1/C[C@@H](O)[C@@H](O)[C@@H]2[C@@H]3C(=O)N(CC)C(=O)[C@H]3CC[C@H]12,·,·,·,28%[12.8 µM],4%[17.4 µM],·
Cc1ccccc1C(=O)NC1(C(F)(F)F)C(=O)Nc2c1c(=O)[nH]c(=O)n2-c1ccc(F)cc1 (stereo unspecified),·,2%[76.3 µM],·,·,·,·
O=c1[nH]cc(N(CCO)CCO)c(=O)[nH]1,·,?,·,5%,6%,·
COc1cc(/C=N/NC(=O)NC2CCCCC2)ccc1O,·,25µM*,·,?,2%,·
Nc1[nH]ncc1-c1ccc(Cl)cc1,-8%,-18%,-1%,-2%,·,·
CC(C)NCC(O)Cn1c2c(c3ccccc31)CCc1c-2cnn1-c1ccccc1 (stereo unspecified),-8%,31µM*,-4%,-12%,-6%,?
C(=N\Nc1nc2ccccc2[nH]1)/c1ccc2c(c1)OCCO2,-9%,13µM*,·,-5%,1%,·
COc1cccc(N2CC(NC(=O)c3cccs3)CC2=O)c1 (stereo unspecified),·,·,·,·,·,18%[46 µM]
COc1cc(-c2cn[nH]c2N)cc(OC)c1OC,?,11µM*,5%,-12%,?,-13%
CCCc1cc(=O)[nH]c(Nc2ccc(O)cc2)n1,-24%,28µM*,-4%,-12%,-2%,0%
COc1ccccc1N/C=C/c1onc(C)c1[N+](=O)[O-],-3%,3%,11µM*,-22%,-19%,-6%[46 µM]
O=C(/C=C\Nc1ccc2c(c1)OCO2)c1cccs1,-5%,?,13µM*,2%,-2%,?
C=CCc1c(C)nc(SC)nc1Nc1ccccc1,6%,1%,-4%,7%,-6%,?
OCCNc1nc(Nc2ccccc2)nc(Nc2ccccc2)n1,-2%,2%,-1%,11µM*,-2%,-3%
COc1ccccc1N1C(=O)N(C(C)=O)C2C1Nc1ccccc1N2C (stereo unspecified),-8%,35µM*,1%,0%,-2%,?
CCOc1ccc(OCC)c(NC(=O)c2cnc(SC)nc2-c2ccccc2)c1,·,2%[76.3 µM],·,·,·,?
O=C(O)c1ccc(Nc2ccnc3cc(Cl)ccc23)cc1O,·,·,0%[7.66 µM],·,·,·
C/C(=N\NC(=O)CSCc1ccccc1Cl)c1cc(O)ccc1O,2%,35µM*,1%,-6%,2%,?
